Experimental data from PubChem BioAssay AID1159580 (chemical genetic matrix, 2015).
Screen size: about 5,500 compounds; about 2,000 (36%) were called active. Inconclusive results (about 18%) are left out. Rule as the data show it: active = normalized growth mostly below about 0.91 (no sharp cut-off); inconclusive = no clear call, values can overlap the other calls; inactive = mostly above about 0.92. The list shows a part of the results.

Assay: chemical genetic growth profiling, strain panel (AID 1159580);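 also: tested at 20 µM; growth read once vehicle control cultures reached saturation at 30 °C; 1 = growth at the plate median or of vehicle wells; lower values mean less growth of the strain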
Conditions: growth OD

Measured: normalized growth

Nc1ccc(C(=O)NCC(=O)O)cc1
inactive: S. cerevisiae deletion strains, locus YKL009W, strain mrt4, active compounds read low 1.02 | S. cerevisiae deletion strains, locus YKL068W, active compounds read low 1 | S. cerevisiae deletion strains, locus YKL085W, strain MDH1 (second series), active compounds read low 1.01 | S. cerevisiae deletion strains, locus YKL085W, strain MDH1, active compounds read low 1.01 | S. cerevisiae deletion strains, locus YKL160W, strain elf1, active compounds read low 1.04 | S. cerevisiae deletion strains, locus YKL190W, strain CNB1, active compounds read low 1 | S. cerevisiae deletion strains, locus YKR001C, strain vps1, active compounds read low 1.02 | S. cerevisiae deletion strains, locus YKR026C, strain gcn3, active compounds read low 1.01 | S. cerevisiae deletion strains, locus YKR091W, strain srl3, active compounds read low 0.999 | S. cerevisiae deletion strains, locus YLL001W, strain dnm1, active compounds read low 1 | S. cerevisiae deletion strains, locus YLL026W, active compounds read low 0.997 | S. cerevisiae deletion strains, locus YLL041C, strain sdh2, active compounds read low 1.01 | S. cerevisiae deletion strains, locus YLR027C, strain aat2, active compounds read low 1.03 | S. cerevisiae deletion strains, locus YLR039C, strain RIC1, active compounds read low 1.01 | S. cerevisiae deletion strains, locus YLR058C, strain SHM2, active compounds read low 0.998 | S. cerevisiae deletion strains, locus YLR102C, strain apc9, active compounds read low 1.02 | S. cerevisiae deletion strains, locus YLR113W, strain HOG1, active compounds read low 0.937 | S. cerevisiae deletion strains, locus YLR221C, strain rsa3, active compounds read low 1 | S. cerevisiae deletion strains, locus YLR258W, strain gsy2, active compounds read low 1.03 | S. cerevisiae deletion strains, locus YLR262C, strain YPT6 (second series), active compounds read low 1.02 | S. cerevisiae deletion strains, locus YLR262C, strain YPT6, active compounds read low 1.04 | S. cerevisiae deletion strains, locus YLR268W, strain sec22, active compounds read low 1.02 | S. cerevisiae deletion strains, locus YLR320W, strain mms22, active compounds read low 1.01 | S. cerevisiae deletion strains, locus YLR330W, strain CHS5, active compounds read low 1.01 | S. cerevisiae deletion strains, locus YLR342W, strain FKS1 (second series), active compounds read low 0.987 | S. cerevisiae deletion strains, locus YLR342W, strain FKS1, active compounds read low 1.02 | S. cerevisiae deletion strains, locus YLR357W, strain rsc2, active compounds read low 1.07 | S. cerevisiae deletion strains, locus YLR370C, strain arc18, active compounds read low 1.01 | S. cerevisiae deletion strains, locus YLR371W, strain rom2, active compounds read low 1 | S. cerevisiae deletion strains, locus YLR384C, strain iki3, active compounds read low 1.02 | S. cerevisiae deletion strains, locus YLR418C, strain cdc73, active compounds read low 1.04 | S. cerevisiae deletion strains, locus YML016C, strain PPZ1, active compounds read low 1 | S. cerevisiae deletion strains, locus YML032C, strain rad52, active compounds read low 1.01 | S. cerevisiae deletion strains, locus YML120C, strain ndi1, active compounds read low 1 | S. cerevisiae deletion strains, locus YML124C, strain tub3, active compounds read low 1.01 | S. cerevisiae deletion strains, locus YMR058W, strain fet3, active compounds read low 1.01 | S. cerevisiae deletion strains, locus YMR078C, strain ctf18, active compounds read low 1.02 | S. cerevisiae deletion strains, locus YMR125W, strain sto1, active compounds read low 1.02 | S. cerevisiae deletion strains, locus YMR129W, active compounds read low 1.02 | S. cerevisiae deletion strains, locus YMR205C, strain PFK2, active compounds read low 1.03 | S. cerevisiae deletion strains, locus YMR223W, strain ubp8, active compounds read low 1.01 | S. cerevisiae deletion strains, locus YMR231W, strain pep5, active compounds read low 1.02 | S. cerevisiae deletion strains, locus YMR263W, strain SAP30, active compounds read low 1 | S. cerevisiae deletion strains, locus YMR307W, strain GAS1, active compounds read low 1.03 | S. cerevisiae deletion strains, locus YNL067W, strain RPL9B, active compounds read low 0.99 | S. cerevisiae deletion strains, locus YNL071W, strain lat1, active compounds read low 1.03 | S. cerevisiae deletion strains, locus YNL153C, strain GIM3, active compounds read low 0.973 | S. cerevisiae deletion strains, locus YNL183C, strain NPR1, active compounds read low 0.908 | S. cerevisiae deletion strains, locus YNL209W, strain ssb2, active compounds read low 1.01 | S. cerevisiae deletion strains, locus YNL233W, strain BNI4, active compounds read low 0.986 | S. cerevisiae deletion strains, locus YNL248C, strain rpa49, active compounds read low 1.02 | S. cerevisiae deletion strains, locus YNL250W, strain rad50, active compounds read low 1.01 | S. cerevisiae deletion strains, locus YNL271C, strain bni1, active compounds read low 1.02 | S. cerevisiae deletion strains, locus YNL298W, strain CLA4, active compounds read low 1.03 | S. cerevisiae deletion strains, locus YNL307C, strain MCK1, active compounds read low 1.02 | S. cerevisiae deletion strains, locus YNL322C, strain KRE1 (second series), active compounds read low 1.01 | S. cerevisiae deletion strains, locus YNL322C, strain KRE1, active compounds read low 0.997 | S. cerevisiae deletion strains, locus YNR049C, strain mso1, active compounds read low 1.01 | S. cerevisiae deletion strains, locus YNR052C, strain pop2, active compounds read low 1.02 | S. cerevisiae deletion strains, locus YOL006C, strain TOP1, active compounds read low 0.96 | S. cerevisiae deletion strains, locus YOL012C, strain htz1 1.06 | S. cerevisiae deletion strains, locus YOL147C, strain pex11, active compounds read low 1.01 | S. cerevisiae deletion strains, locus YOR001W, strain rrp6, active compounds read low 0.986 | S. cerevisiae deletion strains, locus YOR061W, strain CKA2, active compounds read low 1.01 | S. cerevisiae deletion strains, locus YOR069W, strain VPS5, active compounds read low 1 | S. cerevisiae deletion strains, locus YOR070C, strain gyp1, active compounds read low 1.01 | S. cerevisiae deletion strains, locus YOR080W, strain dia2, active compounds read low 1.01 | S. cerevisiae deletion strains, locus YOR083W, strain WHI5, active compounds read low 0.99 | S. cerevisiae deletion strains, locus YOR106W, strain vam3, active compounds read low 1.04 | S. cerevisiae deletion strains, locus YOR136W, strain idh2, active compounds read low 1.02 | S. cerevisiae deletion strains, locus YOR144C, strain elg1, active compounds read low 1.01 | S. cerevisiae deletion strains, locus YOR184W, strain ser1, active compounds read low 1.02 | S. cerevisiae deletion strains, locus YOR231W, strain MKK1, active compounds read low 0.97 | S. cerevisiae deletion strains, locus YOR265W, strain rbl2, active compounds read low 1 | S. cerevisiae deletion strains, locus YOR270C, strain vph1, active compounds read low 1.02 | S. cerevisiae deletion strains, locus YOR290C, strain snf2, active compounds read low 1.04 | S. cerevisiae deletion strains, locus YOR316C, strain cot1, active compounds read low 1.02 | S. cerevisiae deletion strains, locus YPL051W, strain arl3, active compounds read low 1.02 | S. cerevisiae deletion strains, locus YPL078C, strain atp4, active compounds read low 1.02 | S. cerevisiae deletion strains, locus YPL106C, strain sse1, active compounds read low 1.04 | S. cerevisiae deletion strains, locus YPL240C, strain hsp82, active compounds read low 1.01 | S. cerevisiae deletion strains, locus YPL241C, strain CIN2, active compounds read low 1 | S. cerevisiae deletion strains, locus YPL256C, strain CLN2, active compounds read low 0.936 | S. cerevisiae deletion strains, locus YPR119W, strain clb2, active compounds read low 1.01 | S. cerevisiae deletion strains, locus YPR141C, strain kar3, active compounds read low 1.01 | S. cerevisiae deletion strains, locus YPR163C, strain tif3, active compounds read low 1.01 | S. cerevisiae deletion strains, locus YPR167C, strain met16, active compounds read low 1.02 | S. cerevisiae deletion strains, strain wtn01, active compounds read low 1.03 | S. cerevisiae strains, strain wild type, active compounds read low 0.995
